# Screening results deposited in PubChem BioAssay by Broad Institute.
# PGC1a acetyl inh: modulators of PGC1a acetylation; U2OS PGC1a acetylation, AlphaScreen anti-acetyl-lysine; with virally co-expressed GCN5 acetyltransferase; inhibition, % at 15.6 µM; 0.17% of 350,000 active; AID 651687;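 active means every replicate shows inhibition of at least 40%; inconclusive means mean inhibition at least 40% but some replicate below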
# rRNA inh HTS: inhibits bacterial ribosomal RNA function over humanized ribosomes | E. coli WT GFP vs humanized-ribosome RFP mutants, fluorescence, 24 h; hits give low values; DMSO median 0, no signal -100 | GFP signal change (wild-type ribosome), % (test concentration not listed) | 1.6% of 350,000 active | AID 720706;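 active means significant combined selectivity score with lowered wild-type GFP, culture density cut under 30%, mutant RFP and density less affected; inactive means any of these conditions unmet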
# PAX8 reporter: lowers PAX8-driven luciferase in RMG-I cells; RMG-I TPO-luciferase reporter, SteadyGlo, 24 h; inhibition, % at 12.6 µM; 1.2% of 360,000 active; AID 652154;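 active means mean replicate inhibition at least 60% with every replicate also reaching 60%; inconclusive means only one of the two criteria is met; inactive means mean below 60% and not all replicates reaching 60%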;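 further: luciferase light reporting Pax8 driven TPO promoter activity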
# SIRT5 inh: blocks human SIRT5 desuccinylation of peptide; Q9NXA8; Purified SirT5, succinyl-peptide AMC, trypsin-coupled fluorescence; inhibition, % at 15 µM; 1.1% of 330,000 active; AID 652115; in the data active means inhibition above about 15%; inconclusive means no clear call, values can overlap the other calls
# Target sequence (Q9NXA8 whole entry, looked up): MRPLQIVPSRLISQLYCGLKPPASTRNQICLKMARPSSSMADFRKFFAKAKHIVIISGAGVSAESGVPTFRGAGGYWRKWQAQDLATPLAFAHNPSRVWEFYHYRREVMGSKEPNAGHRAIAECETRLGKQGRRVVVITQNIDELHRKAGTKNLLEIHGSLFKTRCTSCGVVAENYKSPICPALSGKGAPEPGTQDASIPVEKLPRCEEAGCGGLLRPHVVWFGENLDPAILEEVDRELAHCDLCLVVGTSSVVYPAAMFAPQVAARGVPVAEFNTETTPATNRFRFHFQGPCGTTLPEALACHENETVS
# EWS-Fli inh: inhibitors of EWS/Fli oncoprotein transcriptional activity; A673 NR0B1-luciferase reporter, viability-normalised; inhibition, % at 12.6 µM; 0.67% of 350,000 active; AID 651661;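 active means mean inhibition of at least 50% after viability correction, with every replicate also passing that limit; inconclusive means mean reaches 50% but only one of two replicates passes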;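 further: firefly luciferase signal divided by Alamar Blue viability fluorescence both relative to DMSO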
# LGR2 inh: Drosophila LGR2 receptor signaling inhibition; AID 720647; 0.35% of 380,000 active; inhibition, % at 9.99 µM; HEK293 LGR2, CRE-luciferase, bursicon-stimulated, 4 h;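 active means drop in luminescence signal, shown as inhibition above about 50% in the replicate tests, limit read from the data, passing the limit was not always enough; inconclusive means probably only some replicates passing the limit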;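 further: agonist challenge used bursicon conditioned medium at about half maximal strength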
# Hits are given with their value; – = inactive; ? = inconclusive; · = no result shown. Only some compounds are listed: those with a hit (about 3.4% of all), similar ones and a draw of the others.
SMILES,PGC1a acetyl inh,rRNA inh HTS,PAX8 reporter,SIRT5 inh,EWS-Fli inh,LGR2 inh
C/C=C/c1cnc2c(c1)C(=O)N([C@H](C)CO)C[C@H](C)[C@H](CN(C)C(=O)NC1CCCC1)O2,–,–,·,–,–,–
CN(C)C(=O)C[C@H]1CC[C@H](NC(=O)Nc2cccc(F)c2)[C@@H](CO)O1,–,–,–,–,–,–
O=C(Cc1coc2cc(O)ccc12)N1CCN(S(=O)(=O)c2ccc(Br)cc2)CC1,–,-20,–,–,–,–
CO[C@H]1CN(C)C(=O)c2ccc(NC(=O)c3nc4ccccc4s3)cc2OC[C@H](C)N(Cc2cncnc2)C[C@H]1C,–,–,–,·,–,–
O=C(O)c1cccc(-c2ccc(/C=N/Nc3ccc([N+](=O)[O-])cc3)o2)c1,–,-38,–,–,–,–
COc1ccc(N2C(=O)C3C(C2=O)C3(c2ccccc2)c2ccccc2)cc1 (stereo not drawn),·,-19.8,–,–,–,–
CN1[C@H](C(=O)N2CCc3ccccc3C2)[C@@H](CO)[C@@H]2Cn3c(ccc(-c4ccccc4)c3=O)[C@@H]21,·,–,68,–,–,–
COc1ccc(N2C(=O)C3C4C=CC(c5ccccc5)(C3C2=O)C2C(=O)N(c3ccc(OC)cc3)C(=O)C42)cc1 (stereo not drawn),–,–,–,–,–,–
CN1C[C@@H]2[C@H](c3ccccc31)[C@H](CO)N2Cc1ccccc1Cl,–,–,109,–,–,–
O=C(Nc1cc(S(=O)(=O)N2CCCCC2)ccc1Cl)c1ccccc1NS(=O)(=O)c1ccc(F)cc1,·,·,93,–,–,–
C[C@H](CO)N1C[C@H](C)[C@@H](CN(C)S(=O)(=O)c2ccccc2)OCCCC[C@H](C)Oc2ccc(NC(=O)Nc3ccc(C(F)(F)F)cc3)cc2C1=O,–,–,70,–,–,–
CC(C)C(=O)Nc1ccc2c(c1)C(=O)N(C)[C@@H]1CC[C@H](CC(=O)NCc3ccccc3F)O[C@@H]1CO2,–,–,–,·,–,–
O=C(C[C@H]1CC[C@@H]2[C@H](COC[C@@H](O)CN2CCc2ccccc2)O1)NCc1ccc(F)cc1,–,–,–,–,–,–
COc1cccc(S(=O)(=O)N(C)C[C@@H]2Oc3cc(C4=CCCCC4)ccc3S(=O)(=O)N([C@@H](C)CO)C[C@H]2C)c1,–,–,76.5,22.2,–,–
C[C@@H]1CN([C@@H](C)CO)C(=O)c2cc(NC(=O)Nc3ccc(F)cc3)ccc2O[C@H]1CN(C)S(=O)(=O)c1ccc(Cl)cc1,–,–,–,–,–,–
COc1ccc2c3c([nH]c2c1)[C@H](CO)N(C)CC31CCN(C(=O)c2cccnc2)CC1,–,–,·,·,–,–
CCN(C(=O)CSc1nc2scc(-c3ccccc3)c2c(=O)n1N)C1CCS(=O)(=O)C1 (stereo not drawn),–,–,–,20,–,–
COc1ccc2nc(N3C(=O)C(O)=C(C(=O)c4ccco4)C3c3ccccc3OC)sc2c1 (stereo not drawn),–,-32,–,–,·,–
COc1ccccc1S(=O)(=O)N(C)C[C@@H]1Oc2cc(C#CCC(C)C)ccc2S(=O)(=O)N([C@@H](C)CO)C[C@@H]1C,–,–,·,28,–,–
C[C@@H]1CCCCO[C@@H](CN(C)Cc2ccc(C(=O)Nc3ccccc3N)cc2)[C@@H](C)CN([C@@H](C)CO)C(=O)c2cc(N(C)C)ccc2O1,·,–,·,·,·,·
CC(=O)N1[C@H](C(=O)NCc2ccccc2F)[C@@H](CO)[C@@H]2Cn3c(ccc(-c4ccccc4)c3=O)[C@@H]21,–,–,–,–,–,–
